Structures are written as SMILES. Values joined by “and” are separate entries in the source; they are usually repeats but may differ in a detail not shown here. Equal values may be shown once. Active and inactive are the calls of the source. The calls were made as follows: active = hit-call score of the fitted dose curve at least 0.9, where 1 is the maximum; inactive = score below 0.9.

Read-out in the test: Monocyte Chemoattractant Protein-1 (MCP1), CCL2 (gene 6347)
The test is described as follows: BSK_SAg_MCP1: BioMAP Diversity Plus: SAg Assay for Monocyte Chemoattractant Protein-1 (MCP1) Biomarker Activity (AID 2283090). The conditions noted are these: primary human HUVEC with PBMC; actives raise or lower the signal. How it is done:
BSK_SAg is a cell-based, multiplexed-readout assay that uses umbilical vein endothelium and peripheral blood mononuclear cells, a human vascular primary cell co-culture, with measurements taken at 24 hours after chemical dosing in a 96-well plate.BSK_SAg_MCP1 is an assay component measured in the BSK_SAg assay. It measures MCP-1 antibody related to regulation of gene expression using ELISA technology.Data from the assay component BSK_SAg_MCP1 was analyzed into 1 assay endpoint. This assay endpoint, BSK_SAg_MCP1, was analyzed with bidirectional fitting relative to DMSO as the negative control and baseline of activity. Using a type of binding reporter, gain or loss-of-signal activity can be used to understand changes in the signaling as they relate to the gene CCL2. Furthermore, this assay endpoint can be referred to as a primary readout, because this assay has produced multiple assay endpoints where this one serves a signaling function. To generalize the intended target to other relatable targets, this assay endpoint is annotated to the cytokine intended target family, where the subfamily is chemotactic factor.
The levels of cell surface (or secreted, indicated by the prefix "s") biomarker endpoints were measured by ELISA. Overt cytotoxicity to cells in confluent adherent cultures (all systems other than the BT system) was assessed by measuring total protein levels using sulforhodamine B (SRB) staining in parallel cultures at the time of biomarker measurements, indicated as SRB endpoints. For proliferation assays for adherent cell types, individual cell types are cultured at sub-confluence and relative cell numbers quantified by SRB staining at time points optimized for each system (48 h: 3C and CASM3C systems; 72 h: BT and HDF3CGF systems; 96 h: SAg system). SRB was performed by staining cells with 0.1% SRB after fixation with 10% TCA and reading wells at 560 nm.Viability and proliferation of PBMC (T cells) was quantified by Alamar Blue reduction for the SAg and BT systems. For PBMC viability (referred to as PBMC Cytotoxicity within the assay endpoint names), cells were plated (75,000/well in a 96-well plate) and then chemical samples added for 1 h before addition of activators, SEB and TSST-1 (20 ng/mL final concentration each). Cells were incubated for 90 h. Then, Alamar Blue (20 uL/well) (Invitrogen, Cat DAL1100) was added for 6 h, and the plates were read with a fluorescence microplate reader at 546/580 nm (excitation/emission). For PBMC proliferation, cells were plated and activated as above but incubated for only 16 h prior to addition of Alamar Blue. Plates were read after 6 h.
Turning to `O=C(O)c1cc(Oc2ccc(C(F)(F)F)cc2Cl)ccc1[N+](=O)[O-]`, the result was inactive.

Turning to `CCOP(=S)(OCC)Oc1ccc([N+](=O)[O-])cc1`, the result was inactive.

As for `CCCOc1nn(C(=O)NS(=O)(=O)c2ccccc2C(=O)OC)c(=O)n1C`, the result was inactive.

Take `CCc1cnc(C2=NC(C)(C(C)C)C(=O)N2)c(C(=O)O)c1` (stereo not given): the result was inactive.

With `C#CC(C)(C)NC(=O)c1cc(Cl)cc(Cl)c1`, the result was inactive.

For orientation: AC50 means the midpoint of the concentration-response curve, whichever way the signal moves. Regarding `CSC1=N[C@@](C)(c2ccccc2)C(=O)N1Nc1ccccc1`, the AC50 was 20 µM (active).

Take `CC(C)=CC1C(C(=O)OCN2C(=O)C3=C(CCCC3)C2=O)C1(C)C` (stereo not given): the half-maximal activity concentration (AC50) was 18.2 µM (active).

Regarding `CCOP(=S)(OCC)Oc1cc(C)nc(C(C)C)n1`, the result was inactive.

Consider `CNc1cnn(-c2cccc(C(F)(F)F)c2)c(=O)c1Cl`, for which the outcome was inactive.

With `CCCCOC(=O)c1ccccc1C(=O)O`, the result was inactive.

On to `CCCCN(CC)c1c([N+](=O)[O-])cc(C(F)(F)F)cc1[N+](=O)[O-]`, for which the outcome was inactive.

For `C#CCC1=C(C)C(OC(=O)C2C(C=C(C)C)C2(C)C)CC1=O` (stereo not given), the AC50 is 30 µM (active).

Turning to `C[Si](Cn1cncn1)(c1ccc(F)cc1)c1ccc(F)cc1`, the AC50 was 28.9 µM (active).

As to `CC(Oc1cccc(Cl)c1)C(=O)O` (stereo not given), the result was inactive.

For the compound `CNC(=O)ON=C(C)SC`, the outcome was inactive.

As for `CCC(CC)Nc1c([N+](=O)[O-])cc(C)c(C)c1[N+](=O)[O-]`, the AC50 is 29.1 µM (active).

For `O=[N+]([O-])c1cc(C(F)(F)F)c(Cl)c([N+](=O)[O-])c1Nc1ncc(C(F)(F)F)cc1Cl`, the AC50 was 2.24 µM (active) and 3.79 µM (active).

With `COc1cccc(C(=O)NN(C(=O)c2cc(C)cc(C)c2)C(C)(C)C)c1C`, the outcome was inactive.

As for `CNC(=O)ON=C(SC)C(=O)N(C)C`, the result was inactive.

As to `CCC(=O)Nc1ccc(Cl)c(Cl)c1`, the outcome was inactive.

Regarding `CCNc1nc(Cl)nc(NC(C)(C)C#N)n1`, the outcome was inactive.

Take `COc1ccc(C(=CC(=O)N2CCOCC2)c2ccc(Cl)cc2)cc1OC`: the AC50 is 12.8 µM (active).

Regarding `CCCCOC(=O)[C@@H](C)Oc1ccc(Oc2ccc(C#N)cc2F)cc1`, the outcome was inactive.

Take `CCOP(=S)(OCC)OC(Cl)C(Cl)(Cl)Cl` (stereo not given): the result was inactive.

In the case of `CCCCSP(=O)(SCCCC)SCCCC`, the AC50 is 20 µM (active).

As to `CCC(=NOC/C=C/Cl)C1=C(O)CC(C2CCOCC2)CC1=O` (stereo not given), the outcome was inactive.

With `CC(C1CC1)C(O)(Cn1cncn1)c1ccc(Cl)cc1` (stereo not given), the result was inactive.

In the case of `Cc1ccn2nc(S(=O)(=O)Nc3c(F)cccc3F)nc2n1`, the result was inactive.

Take `CC1(C(=O)Nc2ccc(O)c(Cl)c2Cl)CCCCC1`: the result was inactive.

Consider `CCOP(=S)(OCC)SCCSCC`, for which the result was inactive.

Turning to `CCOP(=O)(NC(C)C)Oc1ccc(SC)c(C)c1` (stereo not given), the outcome was inactive.

For the compound `Cc1nn(-c2cc(NS(C)(=O)=O)c(Cl)cc2Cl)c(=O)n1C(F)F`, the outcome was inactive.

For the compound `Nc1nc(N)nc(NC2CC2)n1`, the result was inactive.

As to `CC1=NNC(=O)N(/N=C/c2cccnc2)C1`, the outcome was inactive.

Turning to `COP(=O)(NC(C)=O)SC` (stereo not given), the outcome was inactive.

Regarding `CC(COc1ccc(Oc2ccccc2)cc1)Oc1ccccn1` (stereo not given), the result was inactive.

In the case of `CCOP(=O)(SC(C)CC)N1CCSC1=O` (stereo not given), the outcome was inactive.

Turning to `N#CSCSC#N`, the AC50 was 11.9 µM (active).

For `CCOP(=O)(OCC)Oc1cc(C)nc(C(C)C)n1`, the result was inactive.

Regarding `CN(C)NC(=O)CCC(=O)O`, the outcome was inactive.

These data come from PubChem BioAssay (EPA / NIEHS).
